Max response and Potency data for 40 compounds are collected here from PubChem BioAssay (NCATS).

“And” between values parts separate entries of the source, which are not always exact repeats. Identical values can stand only once. Inconclusive results are not listed. The source made the active and inactive calls. The call rests on the fitted dose curve; in most records, active means well fitted curve in the direction sought with a large enough effect; inconclusive means small, poorly fitted or top-dose-only effect, or another doubt; inactive means no such curve, though single readings can be large or run the other way.
On the % scale 0 is the no-effect control and ±100 the full control effect; potency means the concentration at half of the fitted maximal effect.

The assay in a line: qHTS Assay for Identifying Gametocytocidal Compounds (AID 743244).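 On Max response: actives lower the fluorescent signal which means gametocytes are killed.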 The following applies: P. falciparum 3D7 stage III-V gametocytes, alamarBlue, 72 h; max response: hits give low values. An excerpt: Malaria cases and deaths have dropped 50% in 29 countries since 2000 due to the combined effects of long-lasting insecticidal bednets, indoor residual spraying, and artemisinin-based combination therapies (ACTs). This success has raised hopes for malaria eradication and consequently stimulated interest in developing new reagents that block gametocyte transmission such as novel and safe gametocytocidal drugs. However, previous drug development efforts have focused primarily on the asexual parasites that cause symptoms, but not malaria transmission. Consequently, patients can remain infectious for weeks after the clearance of asexual parasites and clinical symptoms. To be transmitted from person to person via a mosquito, the parasites must switch from asexual to sexual development and produce male and female gametocytes. Malaria gametocytes consist of five stages (I, II, III, IV and V). The late stage gametocytes (III, IV and V) are difficult to be cultured in vitro and the long lifespan of mature gametocytes allows them being transmitted from host to mosquitoes unless they are completely eliminated by gametocytocidal agents. To identify gametocytocidal compounds which are capable of killing late stage P. falciparum gametocytes, a high throughput gametocyte viability assay was employed. This assay uses oxidoreduction indicator, alamarBlue, as a general measure of metabolic activity of gametocytes. Within live cells, the nonfluorescent resazurin is reduced to resorufin, a bright red fluorescence dye. Fluorescence decreases upon treatment of gametocytocidal compounds. P. falciparum gametocyte (3D7 strain) was used in this study.
The 1536-well gametocycidal viability assay was based on the previous method of Tanaka et al. Stage III-V gametocytes were tested against three compound libraries, including 4265 compounds from NCGC pharmaceutical collection, 400 from Malaria Box library, and 550 from an internal collection of kinase inhibitors. Briefly, 2.5 ul/well incomplete medium was dispensed into each well of 1,536-well plates using the Multidrop Combi followed by 23 nl compound transferring using the NX-TR Pintool (WAKO Scientific Solutions, San Diego, CA). Then, 2.5 ul/well of gametocytes was dispensed with a seeding density of 20,000 cells/well using the Multidrop Combi. The assay plates were incubated for 72 h at 37C with 5% CO2. After addition of 5 ul/well of 2X AlamarBlue dye (Life Technologies, cat. no. DAL1100), the plates were incubated for 24 h at 37C with 5% CO2 and then were read in a fluorescence detection mode (Ex = 525 nm, Em = 598 nm) on a ViewLux plate reader (PerkinElmer).
(In general: Quantitative high-throughput screening tests each substance at several concentrations.)
Regarding `CCCN(CCC)CCc1ccc(O)c(O)c1`, the max response is 12.9% (inactive).

Turning to `N#C/C(=C/c1ccc(O)c(O)c1)C(N)=S`, the max response is 27.1% (inactive).

Consider `O=C(OCCN1CCCCC1)C(O)(c1ccccc1)c1ccccc1`, for which the max response was 6.84% (inactive).

Regarding `O=C1C[C@@H]2OCC=C3CN4CC[C@]56c7ccccc7N1[C@H]5[C@H]2[C@H]3C[C@H]46`, the max response is 1.95% (inactive).

In the case of `CO[C@H]1[C@@H](O)C[C@H](O[C@H]2[C@@H](O)C[C@H](O[C@H]3[C@@H](O)C[C@H](O[C@H]4CC[C@@]5(C)[C@H](CC[C@@H]6[C@@H]5C[C@@H](O)[C@]5(C)[C@@H](C7=CC(=O)OC7)CC[C@]65O)C4)O[C@@H]3C)O[C@@H]2C)O[C@@H]1C`, the max response was -9.7% (inactive).

In the case of `OC[C@@H](O)[C@H]1O[C@@H]2O[C@@H](C(Cl)(Cl)Cl)O[C@@H]2[C@H]1O`, the max response is -7.25% (inactive).

`CC1(C)S[C@@H]2[C@H](N)C(=O)N2[C@H]1C(=O)O`: the max response was -4.29% (inactive).

In the case of `CCC1C(C)=NN=C(c2ccc(OC)c(OC)c2)c2cc(OC)c(OC)cc21` (stereo not given), the max response was 2.95% (inactive).

`O=C(NC(=O)c1c(F)cccc1F)Nc1ccc(Cl)c(Oc2ncc(C(F)(F)F)cc2Cl)c1`: the max response is -9.15% (inactive).

Consider `CCN(CCCl)Cc1ccccc1Br`, for which the max response is -1.83% (inactive).

On to `C=CCN1CCc2cccc3c2[C@H]1Cc1ccc(O)c(O)c1-3`, for which the Potency was 1120 nM (active).

Take `CN1CCc2cccc(Cl)c2CC1`: the max response is 33.5% (inactive).

Turning to `O=C1CCO1`, the max response is 11.4% (inactive).

Turning to `O=C(CCl)c1ccc(Oc2ccc(C(=O)CCl)cc2)cc1`, the max response is 0.618% (inactive).

`Clc1ccc(Cl)cc1`: the max response is -1.73% (inactive).

For the compound `O=S(=O)(O)c1cc(O)ccc1O`, the max response was 6.77% (inactive).

As to `c1ccc(C2(N3CCCC3)CCCCC2)cc1`, the max response was -1.69% (inactive).

In the case of `CC(=O)Oc1ccc2c3c1O[C@H]1[C@@H](OC(C)=O)C=C[C@H]4[C@@H](C2)N(C)CC[C@@]341`, the max response is 1.05% (inactive) and 0.272% (inactive).

For the compound `c1ccc2cc(CC3=NCCN3)ccc2c1`, the max response was 5.44% (inactive).

On to `CCC(=O)O[C@]1(c2ccccc2)CCN(C)C[C@H]1C`, for which the max response is -3.07% (inactive).

As to `C[C@]12C=CC(=O)C=C1CC[C@@H]1[C@@H]2CC[C@]2(C)OC(=O)CC[C@@H]12`, the max response was -1.22% (inactive).

`CCC(C)(S(=O)(=O)CC)S(=O)(=O)CC`: the max response was 7.4% (inactive).

Turning to `CC(C)(O)[C@@H]1C2OC(=O)[C@@H]1[C@]1(O)C[C@H]3O[C@]34C(=O)O[C@H]2[C@]14C` (tested in a mixture with another compound), the max response was 18.2% (inactive).

As for `CCCn1c(=O)c2[nH]c(C3CCCC3)nc2n(CCCOC(=O)c2ccc(S(=O)(=O)F)cc2)c1=O`, the max response was 11.9% (inactive).

With `COc1ccc2[nH]c3c(c2c1)CCNC3`, the max response is -9.37% (inactive).

Consider `O=P(O)(O)C(Cl)(Cl)P(=O)(O)O`, for which the max response was -3.79% (inactive) and -4.92% (inactive).

On to `O=c1[nH]cc(N(CCCl)CCCl)c(=O)[nH]1`, for which the max response was -3.92% (inactive).

As to `Clc1cc(I)cc(Cl)c1NC1=NCCN1`, the max response was 44.8% (inactive).

As to `CNC(=O)OCC[N+](C)(C)C`, the max response is -1.58% (inactive).

In the case of `O=C1C=CC(=O)C=C1`, the max response was 4.21% (inactive).

For `CCCSP(=O)(OCC)SCCC`, the max response was -10.7% (inactive).

`CC12NC(Cc3ccccc31)c1ccccc12` (stereo not given): the max response was 3.88% (inactive).

As for `O=C1CC[C@@]2(O)C3Cc4ccc(O)c5c4C2(CCN3CC2CC2)[C@H]1O5` (stereo not given in full), the max response was 16.9% (inactive).

With `ClC1C(Cl)C(Cl)C(Cl)C(Cl)C1Cl` (stereo not given), the max response is 4.65% (inactive).

As to `NCC(CP(=O)(O)O)c1ccc(Cl)cc1` (stereo not given), the max response was 18.6% (inactive).

As for `C[C@]12CC[C@H](OS(=O)(=O)O)CC1=CC[C@@H]1[C@@H]2CC[C@]2(C)C(=O)CC[C@@H]12`, the max response is 33.6% (inactive).

Regarding `CN(C)[C@@H]1C(=O)C(C(N)=O)=C(O)[C@@]2(O)C(=O)C3=C(O)c4c(O)ccc(Cl)c4[C@@](C)(O)[C@H]3C[C@@H]12`, the max response is 3.58% (inactive).

Consider `CC(=O)[C@H]1CC[C@H]2[C@@H]3CC[C@@H]4C[C@H](O)CC[C@]4(C)[C@H]3CC[C@]12C`, for which the max response is -3.94% (inactive).

As for `CC1CCC(C(C)C)C(OC(=O)c2ccccc2N)C1` (stereo not given), the max response was 9.28% (inactive).

For `c1ccc2c(c1)[I+]c1ccccc1-2`, the Potency was 166 nM (active).
